Assay results from the supplement of paper PMC10849652.
About 7,900 targets were measured; listed, in parts, are those with a hit and a random draw of the rest. About 0.6% of all pairs of compound and target were hits.

Compound: Cc1cn(-c2cc(NC(=O)c3ccc(C)c(Nc4nccc(-c5cccnc5)n4)c3)cc(C(F)(F)F)c2)cn1 [nilotinib]
Test: log2 fold change, soluble protein after heating vs DMSO (PISA); higher = thermal stabilisation; K562 cells, 10 uM, 30 min; active = over 0.2 and 3.5 SD of the protein, either way, in both replicates (recomputed)
Method in brief: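 Soluble protein was defined as the supernatant after 21,000xg for 90 min. It came from K562 cells at 2×10^6 cells/mL given 10 μM compound for 30 min, heated in aliquots for 3 min across 48°C-58°C, pooled, and extracted in PBS with 0.5% NP-40 at 4°C, and was quantified by TMTpro 16plex LC-MS/MS with equalised channel sums. Thermal stability against control samples, from duplicates, is reported as log2 fold change.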

Sequence of UniProt O00244 (O00244 whole entry, looked up): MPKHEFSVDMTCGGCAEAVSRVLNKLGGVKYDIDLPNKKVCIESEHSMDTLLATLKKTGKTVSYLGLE
Sequence of UniProt P54252 (P54252 whole entry, looked up): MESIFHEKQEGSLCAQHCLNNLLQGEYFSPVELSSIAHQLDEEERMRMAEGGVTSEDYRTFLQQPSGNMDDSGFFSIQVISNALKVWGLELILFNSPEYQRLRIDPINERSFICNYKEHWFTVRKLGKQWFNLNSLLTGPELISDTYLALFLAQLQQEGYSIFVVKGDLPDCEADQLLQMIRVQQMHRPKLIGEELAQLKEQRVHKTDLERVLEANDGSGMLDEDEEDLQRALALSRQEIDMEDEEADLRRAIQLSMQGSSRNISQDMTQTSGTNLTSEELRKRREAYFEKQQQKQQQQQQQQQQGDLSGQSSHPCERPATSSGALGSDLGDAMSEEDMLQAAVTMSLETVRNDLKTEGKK
Sequence of UniProt Q96CW1 (Q96CW1 whole entry, looked up): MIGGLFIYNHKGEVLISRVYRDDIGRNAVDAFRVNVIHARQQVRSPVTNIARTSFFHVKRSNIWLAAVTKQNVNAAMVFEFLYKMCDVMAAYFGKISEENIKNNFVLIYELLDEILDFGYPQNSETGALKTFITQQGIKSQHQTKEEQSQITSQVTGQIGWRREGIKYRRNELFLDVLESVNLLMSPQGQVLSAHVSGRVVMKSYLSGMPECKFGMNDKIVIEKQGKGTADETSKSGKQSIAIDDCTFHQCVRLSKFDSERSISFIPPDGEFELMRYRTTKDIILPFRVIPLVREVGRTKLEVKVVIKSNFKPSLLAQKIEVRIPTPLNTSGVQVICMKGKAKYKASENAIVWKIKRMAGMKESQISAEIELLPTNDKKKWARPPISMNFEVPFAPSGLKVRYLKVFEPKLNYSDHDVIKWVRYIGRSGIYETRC
Sequence of UniProt Q9NWX5 (Q9NWX5 whole entry, looked up): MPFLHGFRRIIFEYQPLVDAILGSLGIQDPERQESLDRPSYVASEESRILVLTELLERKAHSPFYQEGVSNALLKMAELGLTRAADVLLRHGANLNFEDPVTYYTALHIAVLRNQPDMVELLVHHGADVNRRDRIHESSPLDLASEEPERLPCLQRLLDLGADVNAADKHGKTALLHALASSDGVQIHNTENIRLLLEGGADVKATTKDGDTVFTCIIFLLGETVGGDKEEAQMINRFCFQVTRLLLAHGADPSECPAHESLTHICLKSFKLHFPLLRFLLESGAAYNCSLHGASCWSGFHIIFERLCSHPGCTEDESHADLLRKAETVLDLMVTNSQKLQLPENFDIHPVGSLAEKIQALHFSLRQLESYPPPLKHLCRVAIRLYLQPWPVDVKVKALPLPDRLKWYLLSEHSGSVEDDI
Sequence of UniProt O00170 (O00170 whole entry, looked up): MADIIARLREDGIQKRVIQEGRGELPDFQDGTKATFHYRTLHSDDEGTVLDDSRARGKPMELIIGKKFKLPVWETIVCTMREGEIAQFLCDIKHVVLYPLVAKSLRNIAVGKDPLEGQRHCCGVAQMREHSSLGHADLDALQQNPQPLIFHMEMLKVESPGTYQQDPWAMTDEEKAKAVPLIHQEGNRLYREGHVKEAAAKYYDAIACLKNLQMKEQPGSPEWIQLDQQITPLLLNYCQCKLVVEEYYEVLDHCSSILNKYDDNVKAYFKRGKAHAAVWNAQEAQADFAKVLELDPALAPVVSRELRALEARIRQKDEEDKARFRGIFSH
Sequence of UniProt Q15059 (Q15059 whole entry, looked up): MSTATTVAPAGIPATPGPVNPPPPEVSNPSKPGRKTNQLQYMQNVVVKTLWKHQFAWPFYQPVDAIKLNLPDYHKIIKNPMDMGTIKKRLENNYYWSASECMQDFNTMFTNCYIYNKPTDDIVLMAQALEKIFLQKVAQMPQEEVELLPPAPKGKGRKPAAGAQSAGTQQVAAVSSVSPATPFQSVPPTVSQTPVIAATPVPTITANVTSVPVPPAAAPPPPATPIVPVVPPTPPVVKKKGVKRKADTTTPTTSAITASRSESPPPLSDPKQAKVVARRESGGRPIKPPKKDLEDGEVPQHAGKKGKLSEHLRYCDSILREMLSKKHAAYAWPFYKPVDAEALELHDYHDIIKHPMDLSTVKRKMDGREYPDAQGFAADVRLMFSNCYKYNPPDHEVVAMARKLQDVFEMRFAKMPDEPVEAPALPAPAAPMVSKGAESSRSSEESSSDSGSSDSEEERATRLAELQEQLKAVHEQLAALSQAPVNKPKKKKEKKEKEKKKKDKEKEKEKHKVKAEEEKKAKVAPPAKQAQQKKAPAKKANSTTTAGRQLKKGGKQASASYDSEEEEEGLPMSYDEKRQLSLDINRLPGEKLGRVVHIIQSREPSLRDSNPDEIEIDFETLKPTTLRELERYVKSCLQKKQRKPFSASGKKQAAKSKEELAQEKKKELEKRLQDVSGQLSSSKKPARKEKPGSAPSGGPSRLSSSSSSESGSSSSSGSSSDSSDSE
Sequence of UniProt Q562R1 (Q562R1 whole entry, looked up): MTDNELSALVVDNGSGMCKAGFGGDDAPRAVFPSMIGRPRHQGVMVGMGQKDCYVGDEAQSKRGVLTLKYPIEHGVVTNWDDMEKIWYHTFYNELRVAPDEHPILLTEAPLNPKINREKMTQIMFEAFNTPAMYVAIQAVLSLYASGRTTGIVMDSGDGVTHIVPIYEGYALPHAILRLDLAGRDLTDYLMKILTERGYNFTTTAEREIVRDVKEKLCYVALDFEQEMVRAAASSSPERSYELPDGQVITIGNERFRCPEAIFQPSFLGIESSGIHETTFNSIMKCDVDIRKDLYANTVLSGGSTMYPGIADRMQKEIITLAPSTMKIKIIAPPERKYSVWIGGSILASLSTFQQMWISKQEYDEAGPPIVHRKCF
Sequence of UniProt Q96F25 (Q96F25 whole entry, looked up): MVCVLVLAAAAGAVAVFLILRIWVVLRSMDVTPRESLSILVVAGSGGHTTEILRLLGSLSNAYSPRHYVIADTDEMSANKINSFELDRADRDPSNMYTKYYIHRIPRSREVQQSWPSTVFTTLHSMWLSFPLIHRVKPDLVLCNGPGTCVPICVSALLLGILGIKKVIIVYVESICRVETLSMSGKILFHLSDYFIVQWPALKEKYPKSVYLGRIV
Sequence of UniProt Q9UNA0 (Q9UNA0 whole entry, looked up): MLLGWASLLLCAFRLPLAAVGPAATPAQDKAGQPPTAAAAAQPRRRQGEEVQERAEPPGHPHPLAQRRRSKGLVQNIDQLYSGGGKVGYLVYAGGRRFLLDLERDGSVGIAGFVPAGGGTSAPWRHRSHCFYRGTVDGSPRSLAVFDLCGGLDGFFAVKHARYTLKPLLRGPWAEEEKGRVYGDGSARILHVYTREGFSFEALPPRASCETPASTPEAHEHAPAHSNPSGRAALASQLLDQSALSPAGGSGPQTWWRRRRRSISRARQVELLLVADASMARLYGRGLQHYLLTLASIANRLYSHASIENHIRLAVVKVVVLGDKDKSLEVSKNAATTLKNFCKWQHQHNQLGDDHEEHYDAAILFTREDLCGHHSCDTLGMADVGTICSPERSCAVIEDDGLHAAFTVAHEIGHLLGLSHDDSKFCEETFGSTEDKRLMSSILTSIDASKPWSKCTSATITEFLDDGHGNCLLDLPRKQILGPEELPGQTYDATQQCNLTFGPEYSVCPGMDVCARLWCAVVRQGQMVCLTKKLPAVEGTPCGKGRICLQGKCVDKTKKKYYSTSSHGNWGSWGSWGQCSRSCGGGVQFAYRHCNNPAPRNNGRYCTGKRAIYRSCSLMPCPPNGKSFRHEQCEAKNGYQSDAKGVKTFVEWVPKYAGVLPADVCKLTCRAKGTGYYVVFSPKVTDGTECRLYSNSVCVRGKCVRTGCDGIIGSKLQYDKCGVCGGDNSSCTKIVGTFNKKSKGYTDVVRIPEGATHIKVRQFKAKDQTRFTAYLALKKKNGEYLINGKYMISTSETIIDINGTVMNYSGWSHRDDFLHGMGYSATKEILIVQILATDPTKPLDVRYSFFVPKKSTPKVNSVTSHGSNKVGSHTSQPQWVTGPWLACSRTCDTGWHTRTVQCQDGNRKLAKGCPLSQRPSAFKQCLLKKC
Sequence of UniProt P36405 (P36405 whole entry, looked up): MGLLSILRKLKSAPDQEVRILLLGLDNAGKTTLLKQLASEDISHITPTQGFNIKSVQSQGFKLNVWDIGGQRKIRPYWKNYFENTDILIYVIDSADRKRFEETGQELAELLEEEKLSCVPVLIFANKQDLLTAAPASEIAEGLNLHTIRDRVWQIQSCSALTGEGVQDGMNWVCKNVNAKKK
Sequence of UniProt P42331 (P42331 whole entry, looked up): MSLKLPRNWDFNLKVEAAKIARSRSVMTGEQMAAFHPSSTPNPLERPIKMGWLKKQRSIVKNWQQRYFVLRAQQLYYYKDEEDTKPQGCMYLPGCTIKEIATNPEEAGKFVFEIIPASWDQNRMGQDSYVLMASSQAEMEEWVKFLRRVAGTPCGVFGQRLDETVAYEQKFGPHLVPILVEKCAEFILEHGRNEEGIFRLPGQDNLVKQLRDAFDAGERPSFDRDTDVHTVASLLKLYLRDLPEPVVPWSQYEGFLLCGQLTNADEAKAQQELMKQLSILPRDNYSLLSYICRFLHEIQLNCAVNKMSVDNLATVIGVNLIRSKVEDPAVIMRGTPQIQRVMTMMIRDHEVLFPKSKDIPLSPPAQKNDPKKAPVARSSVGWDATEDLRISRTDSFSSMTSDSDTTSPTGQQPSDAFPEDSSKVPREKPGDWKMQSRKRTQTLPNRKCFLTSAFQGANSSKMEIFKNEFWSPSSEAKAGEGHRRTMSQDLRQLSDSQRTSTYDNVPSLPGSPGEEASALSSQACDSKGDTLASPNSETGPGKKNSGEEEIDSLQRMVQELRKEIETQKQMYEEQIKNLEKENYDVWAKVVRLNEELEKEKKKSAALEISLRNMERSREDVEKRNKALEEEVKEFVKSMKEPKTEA
Sequence of UniProt P24666 (P24666 whole entry, looked up): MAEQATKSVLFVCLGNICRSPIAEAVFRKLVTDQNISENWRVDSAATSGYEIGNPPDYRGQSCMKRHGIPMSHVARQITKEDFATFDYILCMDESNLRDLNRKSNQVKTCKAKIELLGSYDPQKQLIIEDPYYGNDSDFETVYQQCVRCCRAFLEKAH

log2 fold change, inactive:
BSCL2 isoform 4 (UniProt Q96G97) 0.101
ARL3 (UniProt P36405) 0.011
ABCA4 (UniProt P78363) 0.106
ALG14 (UniProt Q96F25) 0.061
AFDN isoform 5 (UniProt P55196) -0.06
AP2M1 (UniProt Q96CW1) 0.012
ASB6 (UniProt Q9NWX5) -0.066
ATOX1 (UniProt O00244) 0.047
ADPRH (UniProt P54922) 0.141
ADAMTS5 (UniProt Q9UNA0) 0.022
AASDH (UniProt Q4L235) -0.079
ATP7B (UniProt P35670) 0.006
ATRN (UniProt O75882) 0.027
BRD3 (UniProt Q15059) -0.088
ACP1 (UniProt P24666) 0.078
BRIP1 (UniProt Q9BX63) -0.069
ATXN3 isoform 1 (UniProt P54252) -0.038
ARRDC1 (UniProt Q8N5I2) -0.045
ACTBL2 (UniProt Q562R1) 0.579
ADAM15 (UniProt Q13444) -0.11
AIP (UniProt O00170) -0.062
ARHGAP25 isoform 4 (UniProt P42331) 0.28
ABHD11 (UniProt Q8NFV4) 0.003
